Test results from PubChem BioAssay (Tox21).
Inconclusive results are not listed. Some structures have more than one record in an assay (separate samples or runs), and their calls can disagree. Active and inactive are the calls of the source. Unless noted, calls follow the shape of the dose curve; as a rule, active = well fitted cell-killing curve with a large enough effect in the repeat runs; inconclusive = weak or mixed curves, or effect the other way; inactive = no such curve, though single readings can be large or run the other way.
% is scaled to controls: 0 for no effect and ±100 for the full control effect.

Assay: qHTS assay for small molecule activators of the heat shock response signaling pathway - cell viability counter screen (AID 743209); also: nearly all actives have a fitted effect of over 50% in size; also: potency is read from the fitted curve at half-maximal effect
Conditions: HSE-bla HeLa viability, CellTiter-Glo luminescence, 5 h; series mostly up to 62.6 µM; activity change, negative = cytotoxicity: at the top concentration
Summary of the method: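 Counter screen for cytotoxicity in HeLa HSE-bla reporter cells. Treatment was 5 h at 37 C; viability was detected by luminescent ATP assay (CellTiter-Glo) in the same wells as the beta-lactamase read.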
With `COC(=O)[C@@H](N)CCCN/C(N)=N/[N+](=O)[O-]` the “activity change, negative = cytotoxicity” value was 4.03% (inactive).
For `CCNc1nc(Cl)nc(NC(C)(C)C)n1`, the “activity change, negative = cytotoxicity” value was 3.01% (inactive).
For `CC(C)[N+](C)(CCC(C(N)=O)(c1ccccc1)c1ccccc1)C(C)C`, the “activity change, negative = cytotoxicity” value was -10.1% (inactive).
In the case of `CCOC(=O)N(C)N=O`, the “activity change, negative = cytotoxicity” value is reported as 13% (inactive).
For `c1cncc([C@@H]2CCCCN2)c1`, the “activity change, negative = cytotoxicity” value was -6.97% (inactive).
In the case of `CCOC(=O)CCl`, the “activity change, negative = cytotoxicity” value is reported as -2.49% (inactive).
For `NCCOS(=O)(=O)O`, the “activity change, negative = cytotoxicity” value was 0.396% (inactive).
With `Cc1ccc(-c2nc3ccc(C)cn3c2CC(=O)N(C)C)cc1` the “activity change, negative = cytotoxicity” value was -16.9% (inactive).
In the case of `Cc1ccc2cc(C)ccc2c1`, the “activity change, negative = cytotoxicity” value is reported as -0.0522% (inactive).
In the case of `C[C@H](N)C(=O)c1ccccc1`, the “activity change, negative = cytotoxicity” value is reported as -13.1% [at 81.1 µM] (inactive).
For `C=CCN1CC[C@]23CCCC[C@H]2[C@H]1Cc1ccc(O)cc13`, the “activity change, negative = cytotoxicity” value was -14.4% (inactive).
In the case of `N#CC(Br)(Br)C(N)=O`, the “activity change, negative = cytotoxicity” value is reported as 5.76% (inactive).
In the case of `COc1cccc(C=O)c1`, the “activity change, negative = cytotoxicity” value is reported as -2.22% (inactive).
With `C#CC(C)(C)O` the “activity change, negative = cytotoxicity” value was 9.08% [at 81.1 µM] (inactive).
With `CCN[C@H](C)Cc1cccc(C(F)(F)F)c1` the “activity change, negative = cytotoxicity” value was 2.96% [at 81.1 µM] (inactive).
With `CCOc1cc(OP(=S)(OC)OC)nc(CC)n1` the “activity change, negative = cytotoxicity” value was -1.14% (inactive).
For `Brc1c(Br)c(Br)c(Br)c(Br)c1Br`, the activity change, negative = cytotoxicity was -1.06% [at 5.95 µM] (inactive).
In the case of `CCN(CCO)CCn1c(Cc2ccccc2)nc2c1c(=O)n(C)c(=O)n2C`, the “activity change, negative = cytotoxicity” value is reported as 8.56% (inactive).
For `Cc1cc(OC(=O)N(C)C)nn1C(=O)N(C)C`, the “activity change, negative = cytotoxicity” value was 3.89% (inactive).
With `O=C(Cl)OCc1ccccc1` the “activity change, negative = cytotoxicity” value was 17.7% [at 81.1 µM] (inactive).
In the case of `ClC1=C(Cl)C2(Cl)C(CBr)CC1(Cl)C2(Cl)Cl` (stereo not given), the Potency is reported as 54.9 µM (active) and inactive.
With `CN(C)CCN(C)C` the “activity change, negative = cytotoxicity” value was 1.77% (inactive).
With `O=C(CCl)NCO` the “activity change, negative = cytotoxicity” value was -1.45% (inactive).
For `CCCOC(=O)Cc1ccc(OCC(=O)N(CC)CC)c(OC)c1`, the “activity change, negative = cytotoxicity” value was 0.0486% (inactive).
For `CC[C@H](O)C(C[C@H](C)N(C)C)(c1ccccc1)c1ccccc1`, the “activity change, negative = cytotoxicity” value was -1.84% [at 81.1 µM] (inactive).
With `O=CCCl` the “activity change, negative = cytotoxicity” value was -5.51% (inactive).
For `Cn1c(N)nc2c3cccnc3ccc21`, the “activity change, negative = cytotoxicity” value was 4.76% (inactive).
With `Cl/C=C/CCl` the “activity change, negative = cytotoxicity” value was -4.56% [at 81.1 µM] (inactive).
For `C=CCc1cc(OC)c2c(c1)OCO2`, the “activity change, negative = cytotoxicity” value was -1.76% [at 81.1 µM] (inactive).
With `COc1ccc(C=O)cc1O` the “activity change, negative = cytotoxicity” value was 4.02% [at 81.1 µM] (inactive).
In the case of `Cc1ccc2c(c1)C1CN(C)CCC1N2` (stereo not given), the “activity change, negative = cytotoxicity” value is reported as 13.2% [at 29.1 µM] (inactive).
For `Oc1ccc2c3c1O[C@H]1[C@@H](O)C=C[C@H]4[C@@H](C2)NCC[C@@]341`, the “activity change, negative = cytotoxicity” value was 2.04% [at 81.1 µM] (inactive).
In the case of `CCOC(=O)C(SP(=S)(OC)OC)c1ccccc1` (stereo not given), the “activity change, negative = cytotoxicity” value is reported as -2.45% (inactive).
In the case of `CC(C)[C@]12CC(=O)[C@H](C)[C@H]1C2`, the “activity change, negative = cytotoxicity” value is reported as 7.95% (inactive).
With `O=c1[nH]oc2c1CCNC2` the “activity change, negative = cytotoxicity” value was -2.91% (inactive).

Assay: qHTS assay for small molecule activators of the heat shock response signaling pathway (AID 743210; active = well fitted activation curve with a large enough effect in the signal ratio in the repeat runs, with a control signal flat, not every such curve was filed as active; the % refers to the signal ratio;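 also: HeLa cells with beta-lactamase reporter driven by heat shock elements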)
Conditions: HeLa HSE-bla reporter, beta-lactamase ratio, 5 h; series mostly up to 62.6 µM; activation: at the top concentration
Summary of the method: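 In HSE-bla HeLa cells, 5 h compound incubation (37 C) precedes addition of LiveBLAzer B/G substrate; after 2.5 h at room temperature, fluorescence intensity indicates reporter induction.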
For `COC(=O)[C@@H](N)CCCN/C(N)=N/[N+](=O)[O-]`, the “activation” value was -0.146% (inactive).
In the case of `CCNc1nc(Cl)nc(NC(C)(C)C)n1`, the “activation” value is reported as -0.0974% (inactive).
In the case of `CC(C)[N+](C)(CCC(C(N)=O)(c1ccccc1)c1ccccc1)C(C)C`, the “activation” value is reported as -1.76% (inactive).
For `CCOC(=O)N(C)N=O`, the “activation” value was -0.369% (inactive).
For `c1cncc([C@@H]2CCCCN2)c1`, the “activation” value was -0.34% (inactive).
With `CCOC(=O)CCl` the “activation” value was -0.608% (inactive).
With `NCCOS(=O)(=O)O` the “activation” value was -0.31% (inactive).
For `Cc1ccc(-c2nc3ccc(C)cn3c2CC(=O)N(C)C)cc1`, the “activation” value was -0.664% (inactive).
In the case of `Cc1ccc2cc(C)ccc2c1`, the “activation” value is reported as -0.422% (inactive).
For `C[C@H](N)C(=O)c1ccccc1`, the “activation” value was -2.12% [at 81.1 µM] (inactive).
With `C=CCN1CC[C@]23CCCC[C@H]2[C@H]1Cc1ccc(O)cc13` the “activation” value was 0.754% (inactive).
For `N#CC(Br)(Br)C(N)=O`, the “activation” value was 0.91% (inactive).
For `COc1cccc(C=O)c1`, the “activation” value was -1.31% (inactive).
For `C#CC(C)(C)O`, the “activation” value was -0.884% [at 81.1 µM] (inactive).
For `CCOc1cc(OP(=S)(OC)OC)nc(CC)n1`, the “activation” value was -0.663% (inactive).
With `Brc1c(Br)c(Br)c(Br)c(Br)c1Br` the activation was -1.19% [at 5.95 µM] (inactive).
For `CCN(CCO)CCn1c(Cc2ccccc2)nc2c1c(=O)n(C)c(=O)n2C`, the “activation” value was 0.3% (inactive).
For `Cc1cc(OC(=O)N(C)C)nn1C(=O)N(C)C`, the “activation” value was 0.956% (inactive).
With `ClC1=C(Cl)C2(Cl)C(CBr)CC1(Cl)C2(Cl)Cl` (stereo not given) the “activation” value was -0.45% (inactive).
With `O=C(CCl)NCO` the “activation” value was -1.1% (inactive).
For `CCCOC(=O)Cc1ccc(OCC(=O)N(CC)CC)c(OC)c1`, the “activation” value was -0.2% (inactive).
In the case of `CC[C@H](O)C(C[C@H](C)N(C)C)(c1ccccc1)c1ccccc1`, the “activation” value is reported as -1.32% [at 81.1 µM] (inactive).
In the case of `O=CCCl`, the “activation” value is reported as -1.34% (inactive).
With `Cn1c(N)nc2c3cccnc3ccc21` the “activation” value was -0.124% (inactive).
With `C=CCc1cc(OC)c2c(c1)OCO2` the “activation” value was 0.181% [at 81.1 µM] (inactive).
With `COc1ccc(C=O)cc1O` the “activation” value was -1.99% [at 81.1 µM] (inactive).
With `Cc1ccc2c(c1)C1CN(C)CCC1N2` (stereo not given) the “activation” value was -0.321% [at 29.1 µM] (inactive).
For `CCOC(=O)C(SP(=S)(OC)OC)c1ccccc1` (stereo not given), the “activation” value was 0.928% (inactive).
In the case of `CC(C)[C@]12CC(=O)[C@H](C)[C@H]1C2`, the “activation” value is reported as -0.0496% (inactive).
In the case of `O=c1[nH]oc2c1CCNC2`, the “activation” value is reported as -0.0582% (inactive).
